aDG glyco up – increases alpha dystroglycan glycosylation; Pro5-aDG cells, alpha-DG glycosylation AlphaScreen (IIH6); 0% Pro5, 100% B10-LARGE cell signal; activation, % at 10 µM; hit rate 0.22% among 360,000;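 active means activation of at least 8% versus controls, or a plate z-score of at least 8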;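 further: Pro5 are CHO cells carrying HIG-tagged alpha-DG that lacks glycosylation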
Vif inh – inhibitors of HIV Vif. inhibition, % at 7.49 µM. HEK293T cells, Vif self-association by quenched fluorescence, imaging, 24 h. hit rate 0.35% among 340,000; in the data active means inhibition above about 50%, passing the limit was not always enough
N-glyco inh – N-linked glycosylation inhibition | hit rate 0.23% among 360,000 | reporter increase, % at 12.5 µM | D54 ERlucT glycosylation luciferase reporter, 24 h; percent of 100 nM tunicamycin response | AID 588692;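 active means mean luciferase reporter signal, scaled so untreated is 0 and the glycosylation-blocking control 100, at or above a set limit in every replicate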;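 further: luciferase carries N-glycosylation sites so blocking glycosylation raises the light; 0% = median of neutral control wells and 100% = median of 100 nM tunicamycin wells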
H9c2 protect – modulators protecting cardiomyocytes from myocardial damage; H9c2 cardiomyocytes, H2O2 injury protection, ATPLite, 2 h; protection from H2O2 cell death, % at 20 µM; hit rate 0.63% among 360,000; AID 588492;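 active means compounds giving at least 50% protection of heart cells from peroxide-induced death in the single-dose screen, raw or plate-pattern-corrected value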;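 further: 0% = DMSO wells with peroxide and 100% = DMSO wells without peroxide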
ARNT TACC3 PPI – ARNT/TACC3 interaction disruption; Q9Y6A5; AlphaScreen His-ARNT PAS-B/GST-TACC3 binding, luminescence; TACC3 fragment carries E629A point mutation; inhibition, % at 9.99 µM; hit rate 0.66% among 390,000;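 active means mean inhibition of replicates at least 50% and at least half of replicates each reaching 50%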;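 further: 0% = complete ARNT plus TACC3 wells and 100% = ARNT alone without TACC3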
* = called active by the depositor; / = no result given. Shown are actives, neighbours in structure and some others; about 1.7% of the full set was active somewhere.

SMILES | aDG glyco up | Vif inh | N-glyco inh | H9c2 protect | ARNT TACC3 PPI
COc1ccc(Oc2nc(-c3ccccn3)nc3ccccc23)cc1 | 2 | -1 | -2 | -6 | /
CC1Cc2ccccc2N1C(=O)COC(=O)c1ccccc1NCCO (stereo not given) | 0 | 66* | -2 | 6 | -14
O=C(COC(=O)Cc1n[nH]c(=O)c2ccccc12)Nc1ccc(Cl)cn1 | 0 | 13 | 1 | 88* | -3
O=C1c2ccc(Cl)cc2S(=O)(=O)c2cccc(C(=O)N3CCN(c4ncc(Br)cn4)CC3)c21 | 0 | -2 | -3 | 1 | -5
CC(=O)C1=C(C)NC(SCC(=O)c2ccc(Cl)cc2)=C(C#N)C1c1ccco1 (stereo not given) | 1 | 58* | -5 | 8 | 14
O=C(NCc1ccccn1)C(=O)N/N=C/c1ccccc1O | 0 | -3 | 1 | 38 | 64*
Cc1c(Cc2ccccc2)sc(NC(=O)c2ccco2)c1C(N)=O | 0 | -6 | 0 | -19 | -11
COc1ccc(CNC(=O)c2oc3ccc(S(=O)(=O)N4CCOCC4)cc3c2C)cc1 | 0 | 12 | -2 | 12 | 13
CC(OC(=O)Cn1[nH]c(=O)c2ccccc2c1=O)C(=O)Nc1ccc(F)cc1 (stereo not given) | 0 | / | -1 | 62* | -2
O=C(C[C@@H]1CC[C@@H](NC(=O)CN2CCOCC2)[C@H](CO)O1)NCCc1ccncc1 | / | / | / | / | 18
COc1ccc(C(=O)Nc2ccccn2)cc1S(=O)(=O)N1CCOCC1 | 0 | -3 | 4 | 0 | 1
C[C@H]1CN([C@@H](C)CO)C(=O)Cc2cc(NC(=O)C3CC3)ccc2O[C@H]1CN(C)Cc1ccccc1 | / | / | / | / | -14
CC(C)C(=O)Nc1ccc(C(=O)N/N=C/C2CC3C=CC2C3)cc1 (stereo not given) | 0 | 58* | -2 | 6 | /
O=C(C1CCN(S(=O)(=O)c2cccnc2)CC1)N1CCN(c2ccccc2Cl)CC1 | 0 | -1 | -2 | -8 | 1
C[C@@H]1CN([C@@H](C)CO)C(=O)c2cc(NS(C)(=O)=O)ccc2O[C@@H]1CN(C)Cc1ccc(-c2ccccc2)cc1 | / | / | / | / | 6
CCOc1ccc(C(=O)c2cc([N+](=O)[O-])ccc2N2CCOCC2)cc1 | 0 | 74* | 7 | -3 | 12
COCc1cn(CC[C@@H]2CC[C@@H](NC(=O)c3ccc(F)cc3)[C@H](CO)O2)nn1 | / | / | / | / | 6
O=[N+]([O-])c1ccc(O)c(/C=N/Nc2ccccn2)c1 | 1 | -5 | -13 | 26 | 61*
Cc1ccc2c(c1)CCCN2C(=O)CCc1nc2ccccc2c(=O)[nH]1 | 0 | 2 | 16 | 76* | -1
C[C@H](CO)N1C[C@H](C)[C@H](CN(C)C(=O)Cc2ccncc2)Oc2ncc(C3=CCCCC3)cc2C1=O | / | / | / | / | 8
COc1ccc(NC(=O)CCC(=O)N/N=C/c2cn(C)nc2C)cc1 | 0 | 54* | 1 | 17 | 14
COC(=O)c1cc(Cl)c(NC(=O)c2cc3ccccc3o2)cc1OC | 0 | 63* | 1 | -2 | -3
C[C@H](CO)N1C[C@H](C)[C@H](CN(C)S(=O)(=O)c2cccs2)Oc2ccc(N(C)C)cc2CC1=O | / | / | / | / | 7
Cc1cccn2c(=O)c3cc(C(=O)N4CCCCC4)sc3nc12 | 0 | -2 | 34* | -1 | -5
COc1ccc(NC(=O)N[C@@H]2CC[C@@H](CCn3cc(-c4ccc(F)cc4)nn3)O[C@@H]2CO)cc1 | / | / | / | / | -8
SMILES | aDG glyco up | Vif inh | N-glyco inh | H9c2 protect | ARNT TACC3 PPI
Cc1ccc(-c2ccc3c(c2)O[C@H](CN(C)C(=O)Nc2ccc(C(F)(F)F)cc2)[C@@H](C)CN([C@@H](C)CO)S3(=O)=O)cc1 | / | / | / | / | -1
COc1ccc(COc2cc(-c3cccc(OC)c3)nc3ccc(NC(=O)c4ccc(OC)cc4)cc23)cc1 | -1 | 2 | 14 | 58* | /
CC(C)(C)OC(=O)N1CCC(NC(=O)c2nc[nH]c2C(=O)NCC(=O)OCc2ccccc2)CC1 | 0 | 0 | 2 | 72* | 4
CCn1c(SCC(=O)N2CCN(c3ccccc3)CC2)nc2c(c1=O)SC(C)C2 (stereo not given) | 2 | / | -1 | 58* | 4
S=C(NN=C(c1ccccc1)c1ccccn1)N(Cc1ccccn1)Cc1ccccn1 | 3 | -12 | -15 | 34 | 66*
O=C(Nc1nnc2n1CCS2)c1ccco1 | 0 | 1 | 1 | 0 | 45*
COc1ccc(NC(=O)c2cnn3c(C(F)(F)F)cc(-c4ccco4)nc23)cc1OC | 0 | 2 | 0 | 46 | -2
CCOC(=O)C1CCCN(C(=O)c2ccc(S(=O)(=O)N3CCCC3)cc2)C1 (stereo not given) | 0 | -10 | 0 | -2 | /
O=C(CNC(=O)c1cccc(Br)c1)N/N=C/c1cccs1 | 0 | -1 | 0 | -1 | 30
O=C1Nc2ccccc2C(=O)C1(Cl)Cc1ccccc1 (stereo not given) | 0 | 5 | -2 | 52* | -4
COc1ccc(-n2cc(-c3ccccc3)c3c(N4CCOCC4)ncnc32)cc1 | 0 | 5 | -5 | 58* | -2
Cc1cc(SCC(=O)N/N=C/c2ccc(O)c(O)c2)c(C)cc1Br | 0 | / | -1 | 54* | -6
O=c1cc(C=NNc2ccccc2)[nH]c(=O)[nH]1 | 0 | 8 | 4 | -11 | -4
COc1ccc(NC(=O)c2sc3nc(-c4cccnc4)ccc3c2N)cc1 | 0 | 92* | 1 | -3 | 3
CC1Cc2ccccc2N1C(=O)Cn1nc(C(=O)O)c2ccccc2c1=O (stereo not given) | 0 | 16 | 6 | 53* | 0
Cc1ccsc1/C=N/Nc1ncnc2nc[nH]c12 | 0 | / | 3 | 1 | 58*
C[C@@H]1CN([C@H](C)CO)C(=O)c2cccc(NC(=O)c3ccc(-c4nccs4)cc3)c2O[C@H]1CN(C)C(=O)Nc1ccccc1 | / | / | / | / | 19*
Cc1ccc(S(=O)(=O)NCC(c2cccnc2)N2CCN(Cc3ccccc3)CC2)cc1 (stereo not given) | 0 | -3 | -1 | -2 | 2
C[C@@H]1CN([C@H](C)CO)C(=O)c2cc(-c3ccccc3)cnc2O[C@H]1CN(C)C(=O)c1ccccc1F | / | / | / | / | -10
O=C(Cn1[nH]c(=O)c2ccccc2c1=O)OCC(=O)c1ccccc1Cl | 0 | 6 | -1 | 22 | -2
CC(=O)N1CCN(C(=O)CCc2nc3ccccc3c(=O)[nH]2)CC1 | 0 | -9 | 1 | 61* | -22
CCOC(=O)C1CCCN(Cc2nc(N)nc(Nc3ccc(OC)cc3)n2)C1 (stereo not given) | 0 | -10 | 0 | 10 | 31*
Cc1nc(NCCCn2ccnc2)c2ccccc2n1 | 0 | 0 | 0 | 4 | -3
Cc1cccc(S(=O)(=O)N(C)C[C@@H]2OCc3ccccc3-c3ccccc3C(=O)N([C@@H](C)CO)C[C@H]2C)c1 | / | / | / | / | 1
O=C(C[C@H]1CC[C@@H]2[C@H](COC[C@H](O)CN2C(=O)Nc2ccc(Cl)cc2)O1)NCCc1ccncc1 | / | / | / | / | -2
CCCNC(=O)Nc1ccc2c(c1)OC[C@H](C)N(Cc1ccncc1)C[C@H](C)[C@@H](OC)CN(C)C2=O | / | / | / | / | -8
